Results as given in the supplement of paper PMC10681739.

Target: T1, ETS1 (UniProt P14921)
T1 sequence: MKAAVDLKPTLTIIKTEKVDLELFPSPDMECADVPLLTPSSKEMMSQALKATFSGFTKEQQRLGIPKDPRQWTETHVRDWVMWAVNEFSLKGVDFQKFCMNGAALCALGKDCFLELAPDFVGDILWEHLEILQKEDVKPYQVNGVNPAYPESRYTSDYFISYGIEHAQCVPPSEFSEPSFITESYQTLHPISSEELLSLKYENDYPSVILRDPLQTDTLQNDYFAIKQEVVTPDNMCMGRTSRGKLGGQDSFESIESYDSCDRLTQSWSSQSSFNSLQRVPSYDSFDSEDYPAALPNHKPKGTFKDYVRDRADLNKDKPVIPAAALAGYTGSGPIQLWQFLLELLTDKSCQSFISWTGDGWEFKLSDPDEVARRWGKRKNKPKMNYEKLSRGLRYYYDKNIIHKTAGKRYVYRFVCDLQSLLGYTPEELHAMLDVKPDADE
Test: TF binding intensity (PBM fluorescence), negative control probe (arbitrary fluorescence units); higher = stronger binding
Description: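 gcPBM negative-control 36-bp genomic probes lacking TF binding sites. Each was incubated with recombinant human ETS1 or RUNX1 alone and detected by antibody fluorescence. Values are medians over replicate spots (4 spots for the ETS1-RUNX1 arrays, 3 for the ETS1-ETS1 array). The probes sit in constant array flanks that are not printed.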

| Sequence | TF binding intensity |
| --- | --- |
| TTTTTCTTTTAATTTTTCTTTTTTATTCTATTTTTT (protein concentration 10 nM) | 117 |
| GTTCATCATCTCTCGTCAAGATGATTAACGACATGG (protein concentration 10 nM) | 141 |
| GGCGGCGCCGGCGGCTGCGGGGTTATCTCCGCGGCC (protein concentration 10 nM) | 107 |
| CTCTGCCCAGTTGGTTGTGGCTCTTCATTACTGTGG (protein concentration 1 nM) | 512 |
| ACCTGGGTCTCTGACAGACACCCCAAACTTCAGTTC (protein concentration 10 nM) | 102 |
| ATAAAACACAGTGTACAGTGACCTTTTAATCACAAC (protein concentration 10 nM) | 132 |
| ATTTCTTGAGAAATCTGTGGTTATTATTTAACTCTT (protein concentration 1 nM) | 461 |
| ACTTTCTATGAGGCTGCCACTCCTGGTACCACACAT (protein concentration 10 nM) | 133 |
| GCAACACTCACTCAAACCACAGTAATCAAAAGGCAC (protein concentration 1 nM) | 496 |
| TGACCATTTGAGGTTTGTGGTTATGCATATAAAATG (protein concentration 1 nM) | 577 |
| TACTGGGGAGTGAAAAGGACACATCTATCCTTATAT (protein concentration 10 nM) | 103 |
| AGGTGATATCTATCCCTTTCATTTCTTCTGAACAGG (protein concentration 10 nM) | 114 |
| TGGACTAACTCCATTGCCTTTGTATACATTGGTTTC (protein concentration 10 nM) | 102 |
| CAGTGCAGCTGTTTGCCATGTGGGCCCACACCACTG (protein concentration 10 nM) | 126 |
| CCTGAGGCCTGCCCCAGTCACCTGTATTTACCCTGC (protein concentration 10 nM) | 122 |
| GAAATCACGGGACCCCGAGCGGTTGGAGATCTGCCA (protein concentration 10 nM) | 91.7 |
| TCCTCTGGTCTCTAAACCACAGCCTCCACCAGCAAC (protein concentration 1 nM) | 442 |
| CCAGCCAACCCAAAGACCACACCCCACCACCTCCTC (protein concentration 1 nM) | 491 |
| TCCGATGTTACCTGGGCTGGGCCATGGAGAATGGCG (protein concentration 10 nM) | 112 |
| TTTTTTTTTTTGGTCTGTGGTTTTGGAGTTTTTGTT (protein concentration 1 nM) | 716 |

| Sequence | TF binding intensity |
| --- | --- |
| CAACGCAGACTACTAACCACTAGAGAATCCCAAGGC (protein concentration 1 nM) | 485 |
| AACTTGTCCCTGGAATGTGGTTGAAACAGACTTAGG (protein concentration 1 nM) | 448 |
| ATTCTTCTAATAATCCAGTTTGAGTGGATCCTCTGT (protein concentration 10 nM) | 112 |
| GTATTTTGGGCGATAACACTTTCTCTACTTCTAAAA (protein concentration 10 nM) | 116 |
| TTTTGGATGATGCAAACCGCGCAAAAGCAGCATTCA (protein concentration 1 nM) | 449 |
| TTAATTAAGCGGTTTATATCAAGAAAAAGGCATTTC (protein concentration 10 nM) | 115 |
| ACGAAAGTAAACAGTACTAGGTGCAGGGGCTTTAAT (protein concentration 10 nM) | 117 |
| TATTTTCCAAAAGTGGCCACAACAACATCTGCCAAC (protein concentration 1 nM) | 442 |
| GTGTCTGCCTCATTGGCGAAGGCCAGCCTCTGAGCC (protein concentration 10 nM) | 140 |
| AACAGCCCCCTGAACTGCAGGGTGTGACTGTTAGCC (protein concentration 10 nM) | 140 |
| CTGAGAGCCAGGCCCGTTCCCTCTGAACCTCAGTTC (protein concentration 10 nM) | 103 |
| GCTTTTTTTTTCTGTTGTGGGAGAAAGATGAGAGTC (protein concentration 1 nM) | 535 |
| CTGTTGTTTGACTTTAGTCATCTCCTACTTTTATAG (protein concentration 10 nM) | 137 |
| GCCCTGAGACTTGCCTTGCAATGCCATGTTTGTGTA (protein concentration 10 nM) | 125 |
| TCCTCAAAATTAAGGTGCGGTGCCAGGCGCAGTGGC (protein concentration 1 nM) | 374 |
| ACTTAGGTCTCTGTTACCACCATGAAACAATTTAGT (protein concentration 1 nM) | 545 |
| TGATCTTTGCTTTGCTTTTTGAAAGATCTGGCAAGG (protein concentration 10 nM) | 104 |
| GGGGGTATAGGGGAGCAGTCCCATGTAGTAGTAGAA (protein concentration 10 nM) | 172 |
| GGCTGGTAGAAATACTGCGGCTAATAAAGGCGTGGA (protein concentration 1 nM) | 425 |
| ACTCTAGTTTGTGATTTTTAAAACGTTTGAAAGCCA (protein concentration 10 nM) | 124 |
